Assay results published in the supplement of paper PMC11732987, “Enantioselective OTUD7B fragment discovery through chemoproteomics screening and high-throughput optimisation” (Communications Chemistry, 2025).

Assays:
Test in all cases: log2 ratio of Biotin-Ahx-Ub-VS probe labelling (fragment/DMSO); higher = less target engagement (more negative = stronger competition), active = hit call of the paper (q ≤ 0.05, log2 ratio ≤ -1)
Conditions in all cases: compound concentration: 200 uM; treatment time: 3 h
USP42 = target: T1, USP42 (UniProt Q9H9J4)
T1 sequence (whole entry): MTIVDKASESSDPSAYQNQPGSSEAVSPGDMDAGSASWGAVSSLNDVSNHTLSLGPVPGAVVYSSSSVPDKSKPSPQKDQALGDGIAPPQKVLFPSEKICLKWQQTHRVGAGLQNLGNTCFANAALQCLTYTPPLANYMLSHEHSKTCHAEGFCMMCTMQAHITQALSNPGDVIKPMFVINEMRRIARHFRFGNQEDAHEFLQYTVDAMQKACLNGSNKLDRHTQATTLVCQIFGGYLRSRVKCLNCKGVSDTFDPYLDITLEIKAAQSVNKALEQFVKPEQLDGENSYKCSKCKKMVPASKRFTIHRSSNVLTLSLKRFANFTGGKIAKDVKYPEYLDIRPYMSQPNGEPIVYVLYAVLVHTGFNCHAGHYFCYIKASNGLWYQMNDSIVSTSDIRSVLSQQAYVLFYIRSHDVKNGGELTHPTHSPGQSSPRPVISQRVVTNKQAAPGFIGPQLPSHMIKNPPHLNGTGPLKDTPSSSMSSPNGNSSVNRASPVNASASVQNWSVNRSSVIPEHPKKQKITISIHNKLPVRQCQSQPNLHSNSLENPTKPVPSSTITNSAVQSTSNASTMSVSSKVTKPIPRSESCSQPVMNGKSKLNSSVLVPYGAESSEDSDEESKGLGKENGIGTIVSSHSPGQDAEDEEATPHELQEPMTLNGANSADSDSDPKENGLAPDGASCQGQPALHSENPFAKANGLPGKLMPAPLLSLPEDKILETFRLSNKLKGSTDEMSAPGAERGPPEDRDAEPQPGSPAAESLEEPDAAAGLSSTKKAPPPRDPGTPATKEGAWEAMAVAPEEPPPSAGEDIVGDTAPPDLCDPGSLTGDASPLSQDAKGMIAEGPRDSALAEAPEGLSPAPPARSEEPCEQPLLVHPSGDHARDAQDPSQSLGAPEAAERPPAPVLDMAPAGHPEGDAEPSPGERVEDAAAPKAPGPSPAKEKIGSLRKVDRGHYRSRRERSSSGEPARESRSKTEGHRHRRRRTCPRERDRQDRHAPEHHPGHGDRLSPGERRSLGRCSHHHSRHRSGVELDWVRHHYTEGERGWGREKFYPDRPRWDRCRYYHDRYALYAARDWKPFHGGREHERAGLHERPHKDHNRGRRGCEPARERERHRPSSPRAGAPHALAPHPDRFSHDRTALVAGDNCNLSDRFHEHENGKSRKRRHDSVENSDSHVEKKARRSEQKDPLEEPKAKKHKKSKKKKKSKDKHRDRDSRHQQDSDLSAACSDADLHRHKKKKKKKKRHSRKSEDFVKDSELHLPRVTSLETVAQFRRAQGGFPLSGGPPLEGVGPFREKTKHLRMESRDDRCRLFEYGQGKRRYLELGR
How it was run: (§1)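 Average log2 ratios of fragment over vehicle were obtained by unpaired t-test from global-median-normalised Spectronaut label-free quantities. Proteins with ≥2 unique peptides were included. HEK293T lysate (495 µg per sample) was treated in triplicate with fragment at 200 µM or vehicle for 3 h, then with Biotin-Ahx-Ub-VS at 0.5 µM final for 1 h, and labelled DUBs were NeutrAvidin-enriched and run by diaPASEF LC-MS/MS.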

USP46 = USP46 (UniProt P62068)
How it was run: as §1

USP47 = target: T2, USP47 (UniProt Q96K76)
T2 sequence (whole entry): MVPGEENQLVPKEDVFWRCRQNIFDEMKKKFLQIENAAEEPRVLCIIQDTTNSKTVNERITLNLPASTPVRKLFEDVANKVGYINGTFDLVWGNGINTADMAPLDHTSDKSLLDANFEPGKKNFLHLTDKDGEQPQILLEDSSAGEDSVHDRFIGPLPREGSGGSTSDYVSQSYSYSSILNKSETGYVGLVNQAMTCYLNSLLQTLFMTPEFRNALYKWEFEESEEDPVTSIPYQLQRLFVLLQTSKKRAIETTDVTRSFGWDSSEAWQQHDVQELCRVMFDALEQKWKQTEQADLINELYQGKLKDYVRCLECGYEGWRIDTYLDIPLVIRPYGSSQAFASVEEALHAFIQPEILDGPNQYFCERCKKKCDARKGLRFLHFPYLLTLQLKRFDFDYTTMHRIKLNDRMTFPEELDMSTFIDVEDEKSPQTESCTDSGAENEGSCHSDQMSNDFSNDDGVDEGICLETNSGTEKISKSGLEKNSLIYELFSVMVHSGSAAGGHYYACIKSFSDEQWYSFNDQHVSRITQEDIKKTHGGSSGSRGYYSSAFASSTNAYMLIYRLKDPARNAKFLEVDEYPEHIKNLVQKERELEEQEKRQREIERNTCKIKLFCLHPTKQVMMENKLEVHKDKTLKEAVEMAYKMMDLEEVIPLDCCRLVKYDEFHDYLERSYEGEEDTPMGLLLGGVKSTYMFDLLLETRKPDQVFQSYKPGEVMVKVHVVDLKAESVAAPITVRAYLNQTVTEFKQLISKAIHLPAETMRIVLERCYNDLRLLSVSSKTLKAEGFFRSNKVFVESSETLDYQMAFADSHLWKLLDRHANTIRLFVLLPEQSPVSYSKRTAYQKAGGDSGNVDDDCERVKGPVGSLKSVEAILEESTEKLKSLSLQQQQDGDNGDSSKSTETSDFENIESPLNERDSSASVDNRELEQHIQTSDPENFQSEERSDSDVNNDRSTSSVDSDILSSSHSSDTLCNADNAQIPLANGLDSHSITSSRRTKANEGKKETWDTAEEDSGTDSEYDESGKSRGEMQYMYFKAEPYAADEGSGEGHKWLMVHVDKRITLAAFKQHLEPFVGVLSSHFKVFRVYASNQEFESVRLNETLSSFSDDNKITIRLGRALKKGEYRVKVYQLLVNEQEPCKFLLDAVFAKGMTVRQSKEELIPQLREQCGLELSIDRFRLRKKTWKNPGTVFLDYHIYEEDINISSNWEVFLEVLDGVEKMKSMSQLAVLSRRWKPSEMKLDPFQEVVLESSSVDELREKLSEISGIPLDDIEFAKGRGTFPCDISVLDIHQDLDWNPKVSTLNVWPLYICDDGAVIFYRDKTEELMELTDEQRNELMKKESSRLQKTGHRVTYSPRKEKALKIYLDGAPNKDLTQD
How it was run: as §1

USP48 = target: T3, USP48 (UniProt Q86UV5)
T3 sequence (whole entry): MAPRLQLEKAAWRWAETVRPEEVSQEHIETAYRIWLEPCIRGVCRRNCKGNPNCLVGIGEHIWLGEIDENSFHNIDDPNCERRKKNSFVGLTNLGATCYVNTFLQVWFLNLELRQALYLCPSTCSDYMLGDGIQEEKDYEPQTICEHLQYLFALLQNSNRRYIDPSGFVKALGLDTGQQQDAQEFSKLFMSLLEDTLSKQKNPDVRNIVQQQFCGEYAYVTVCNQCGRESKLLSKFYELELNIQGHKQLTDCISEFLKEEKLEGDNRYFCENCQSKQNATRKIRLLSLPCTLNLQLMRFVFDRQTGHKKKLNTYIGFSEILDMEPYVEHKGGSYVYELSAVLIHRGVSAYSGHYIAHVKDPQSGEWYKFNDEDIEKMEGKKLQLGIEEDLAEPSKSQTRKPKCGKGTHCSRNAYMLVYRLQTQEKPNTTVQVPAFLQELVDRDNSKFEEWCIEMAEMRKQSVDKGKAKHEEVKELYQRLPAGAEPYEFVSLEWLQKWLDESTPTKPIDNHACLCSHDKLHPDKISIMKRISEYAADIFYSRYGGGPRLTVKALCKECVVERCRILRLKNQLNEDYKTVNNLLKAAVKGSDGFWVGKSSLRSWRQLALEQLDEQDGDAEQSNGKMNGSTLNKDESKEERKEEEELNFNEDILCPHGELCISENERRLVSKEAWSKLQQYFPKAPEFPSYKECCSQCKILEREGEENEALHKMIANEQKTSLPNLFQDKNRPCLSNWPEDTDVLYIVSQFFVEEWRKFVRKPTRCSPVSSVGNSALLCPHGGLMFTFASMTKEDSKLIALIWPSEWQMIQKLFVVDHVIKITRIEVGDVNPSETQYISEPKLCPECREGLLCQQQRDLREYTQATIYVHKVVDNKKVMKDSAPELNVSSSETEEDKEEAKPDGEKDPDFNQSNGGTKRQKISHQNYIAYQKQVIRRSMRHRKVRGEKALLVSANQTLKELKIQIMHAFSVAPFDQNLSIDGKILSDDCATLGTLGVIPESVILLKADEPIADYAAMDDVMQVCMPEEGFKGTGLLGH
How it was run: as §1

USP5 = target: T4, USP5 (UniProt P45974)
T4 sequence (whole entry): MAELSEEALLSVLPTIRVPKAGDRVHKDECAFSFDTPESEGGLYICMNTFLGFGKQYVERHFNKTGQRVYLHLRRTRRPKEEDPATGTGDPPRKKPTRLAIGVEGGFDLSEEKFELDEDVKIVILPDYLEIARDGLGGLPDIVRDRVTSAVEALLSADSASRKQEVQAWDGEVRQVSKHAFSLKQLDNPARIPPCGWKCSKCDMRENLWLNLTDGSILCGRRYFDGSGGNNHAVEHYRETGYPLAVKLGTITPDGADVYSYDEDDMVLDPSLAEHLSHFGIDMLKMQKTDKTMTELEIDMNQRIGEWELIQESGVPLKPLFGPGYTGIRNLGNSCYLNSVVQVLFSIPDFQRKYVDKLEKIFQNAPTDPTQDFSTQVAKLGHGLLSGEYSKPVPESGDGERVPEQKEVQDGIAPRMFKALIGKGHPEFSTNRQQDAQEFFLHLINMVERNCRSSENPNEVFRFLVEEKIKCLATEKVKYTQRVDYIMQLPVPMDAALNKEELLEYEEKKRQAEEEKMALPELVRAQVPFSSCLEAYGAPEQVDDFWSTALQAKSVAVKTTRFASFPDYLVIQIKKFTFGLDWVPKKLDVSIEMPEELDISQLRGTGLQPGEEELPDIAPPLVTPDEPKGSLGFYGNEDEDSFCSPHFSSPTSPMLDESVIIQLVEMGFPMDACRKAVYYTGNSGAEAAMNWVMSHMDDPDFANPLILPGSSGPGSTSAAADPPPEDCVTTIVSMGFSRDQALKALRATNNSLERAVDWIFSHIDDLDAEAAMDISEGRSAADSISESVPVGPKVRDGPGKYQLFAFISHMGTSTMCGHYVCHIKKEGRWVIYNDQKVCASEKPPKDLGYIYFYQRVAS
How it was run: as §1

USP54 = USP54 (UniProt Q70EL1)
How it was run: as §1

USP7 = USP7 (UniProt Q93009)
How it was run: as §1

USP8 = target: T5, USP8 (UniProt P40818)
T5 sequence (whole entry): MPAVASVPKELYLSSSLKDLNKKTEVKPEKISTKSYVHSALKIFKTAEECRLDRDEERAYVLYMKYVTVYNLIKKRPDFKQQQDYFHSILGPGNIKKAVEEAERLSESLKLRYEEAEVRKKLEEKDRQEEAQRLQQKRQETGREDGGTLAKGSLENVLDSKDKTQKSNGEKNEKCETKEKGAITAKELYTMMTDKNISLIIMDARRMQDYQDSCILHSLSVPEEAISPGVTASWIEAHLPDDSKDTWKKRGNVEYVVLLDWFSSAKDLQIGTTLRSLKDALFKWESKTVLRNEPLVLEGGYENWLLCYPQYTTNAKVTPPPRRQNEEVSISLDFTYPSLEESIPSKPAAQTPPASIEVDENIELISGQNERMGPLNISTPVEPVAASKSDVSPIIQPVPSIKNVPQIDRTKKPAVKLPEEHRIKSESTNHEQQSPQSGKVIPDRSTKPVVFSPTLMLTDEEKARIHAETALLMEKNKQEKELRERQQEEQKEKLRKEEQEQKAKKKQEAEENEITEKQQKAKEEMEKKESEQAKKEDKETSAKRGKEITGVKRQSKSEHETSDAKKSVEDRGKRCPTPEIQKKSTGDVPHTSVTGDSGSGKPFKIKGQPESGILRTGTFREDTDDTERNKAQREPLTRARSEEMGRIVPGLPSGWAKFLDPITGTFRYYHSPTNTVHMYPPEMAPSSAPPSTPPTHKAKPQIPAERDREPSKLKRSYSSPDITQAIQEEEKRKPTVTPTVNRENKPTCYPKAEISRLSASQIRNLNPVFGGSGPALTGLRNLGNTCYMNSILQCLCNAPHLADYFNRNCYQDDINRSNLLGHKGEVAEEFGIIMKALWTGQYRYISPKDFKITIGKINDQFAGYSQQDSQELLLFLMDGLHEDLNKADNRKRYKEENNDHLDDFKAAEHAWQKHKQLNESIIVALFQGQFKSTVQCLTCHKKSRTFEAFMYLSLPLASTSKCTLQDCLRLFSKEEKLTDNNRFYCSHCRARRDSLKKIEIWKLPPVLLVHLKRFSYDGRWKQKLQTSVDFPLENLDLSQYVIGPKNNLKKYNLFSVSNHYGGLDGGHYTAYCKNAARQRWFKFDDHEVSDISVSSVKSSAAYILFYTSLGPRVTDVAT
How it was run: as §1

USP9X = USP9X (UniProt Q93008)
How it was run: as §1

UniProt O00487 = target: UniProt O00487
How it was run: as §1

Measured: log2 ratio of Biotin-Ahx-Ub-VS probe labelling

Sequence of USP9X (Q93008 whole entry): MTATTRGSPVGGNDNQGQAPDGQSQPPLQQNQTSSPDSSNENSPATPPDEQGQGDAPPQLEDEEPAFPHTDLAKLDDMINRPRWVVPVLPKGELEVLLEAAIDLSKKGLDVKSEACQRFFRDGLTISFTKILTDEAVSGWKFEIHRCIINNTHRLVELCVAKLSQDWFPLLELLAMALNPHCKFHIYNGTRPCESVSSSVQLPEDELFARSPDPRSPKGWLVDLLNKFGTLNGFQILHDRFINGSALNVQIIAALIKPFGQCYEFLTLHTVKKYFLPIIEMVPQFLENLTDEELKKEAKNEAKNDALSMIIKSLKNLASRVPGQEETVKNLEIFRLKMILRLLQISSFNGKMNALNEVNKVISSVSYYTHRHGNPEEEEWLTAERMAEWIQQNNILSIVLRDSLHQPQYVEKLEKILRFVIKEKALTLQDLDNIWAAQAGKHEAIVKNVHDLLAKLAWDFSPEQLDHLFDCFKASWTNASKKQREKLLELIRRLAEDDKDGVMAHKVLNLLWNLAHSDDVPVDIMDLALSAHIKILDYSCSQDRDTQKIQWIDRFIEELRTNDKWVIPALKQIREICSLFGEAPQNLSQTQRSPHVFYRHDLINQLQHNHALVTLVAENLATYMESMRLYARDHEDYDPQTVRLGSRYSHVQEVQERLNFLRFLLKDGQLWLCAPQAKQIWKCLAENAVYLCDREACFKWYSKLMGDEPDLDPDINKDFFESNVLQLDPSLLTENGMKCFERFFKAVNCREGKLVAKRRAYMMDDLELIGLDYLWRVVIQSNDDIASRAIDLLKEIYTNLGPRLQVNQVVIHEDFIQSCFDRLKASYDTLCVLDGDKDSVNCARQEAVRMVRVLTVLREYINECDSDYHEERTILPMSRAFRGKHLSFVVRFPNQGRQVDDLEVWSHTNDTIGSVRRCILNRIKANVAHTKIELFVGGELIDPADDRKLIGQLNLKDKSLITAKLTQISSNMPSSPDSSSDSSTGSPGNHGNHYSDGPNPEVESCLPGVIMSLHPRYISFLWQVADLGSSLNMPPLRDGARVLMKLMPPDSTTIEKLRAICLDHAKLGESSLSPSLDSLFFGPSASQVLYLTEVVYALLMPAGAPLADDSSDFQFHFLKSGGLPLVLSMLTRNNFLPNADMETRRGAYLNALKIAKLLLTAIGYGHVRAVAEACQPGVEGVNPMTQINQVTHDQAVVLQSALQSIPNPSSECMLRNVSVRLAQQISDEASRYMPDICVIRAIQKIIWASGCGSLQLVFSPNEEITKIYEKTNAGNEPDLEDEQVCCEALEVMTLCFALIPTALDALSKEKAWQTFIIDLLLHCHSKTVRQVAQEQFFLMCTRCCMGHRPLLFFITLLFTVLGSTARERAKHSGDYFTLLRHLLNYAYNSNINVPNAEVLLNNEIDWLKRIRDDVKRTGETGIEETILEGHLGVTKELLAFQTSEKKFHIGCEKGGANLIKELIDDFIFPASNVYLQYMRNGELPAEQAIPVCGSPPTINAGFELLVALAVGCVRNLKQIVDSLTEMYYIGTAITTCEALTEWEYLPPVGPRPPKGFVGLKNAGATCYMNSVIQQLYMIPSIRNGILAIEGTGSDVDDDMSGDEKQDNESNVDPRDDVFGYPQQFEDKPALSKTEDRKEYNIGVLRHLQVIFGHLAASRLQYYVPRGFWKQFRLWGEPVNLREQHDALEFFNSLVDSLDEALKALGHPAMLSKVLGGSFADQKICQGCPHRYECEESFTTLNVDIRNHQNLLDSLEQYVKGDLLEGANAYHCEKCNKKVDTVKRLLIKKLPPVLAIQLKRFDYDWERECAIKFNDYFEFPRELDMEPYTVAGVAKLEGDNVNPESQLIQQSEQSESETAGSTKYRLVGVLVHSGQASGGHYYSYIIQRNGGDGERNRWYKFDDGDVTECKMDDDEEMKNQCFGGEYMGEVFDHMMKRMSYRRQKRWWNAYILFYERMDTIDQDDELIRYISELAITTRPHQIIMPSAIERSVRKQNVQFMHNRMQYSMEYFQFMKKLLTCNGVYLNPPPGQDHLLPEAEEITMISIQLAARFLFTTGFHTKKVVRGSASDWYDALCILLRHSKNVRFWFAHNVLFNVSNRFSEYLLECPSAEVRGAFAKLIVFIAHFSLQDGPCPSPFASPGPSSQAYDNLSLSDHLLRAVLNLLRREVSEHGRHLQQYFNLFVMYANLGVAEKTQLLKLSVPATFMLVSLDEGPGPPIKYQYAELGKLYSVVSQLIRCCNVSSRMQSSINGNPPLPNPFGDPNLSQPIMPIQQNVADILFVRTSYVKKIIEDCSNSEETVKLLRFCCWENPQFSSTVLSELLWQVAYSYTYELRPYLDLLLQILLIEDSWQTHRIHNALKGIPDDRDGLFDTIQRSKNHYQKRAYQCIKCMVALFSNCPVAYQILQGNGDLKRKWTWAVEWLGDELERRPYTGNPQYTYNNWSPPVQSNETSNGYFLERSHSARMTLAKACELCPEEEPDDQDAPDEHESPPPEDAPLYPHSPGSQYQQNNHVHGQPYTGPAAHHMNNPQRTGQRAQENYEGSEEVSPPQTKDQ
Sequence of USP46 (P62068 whole entry): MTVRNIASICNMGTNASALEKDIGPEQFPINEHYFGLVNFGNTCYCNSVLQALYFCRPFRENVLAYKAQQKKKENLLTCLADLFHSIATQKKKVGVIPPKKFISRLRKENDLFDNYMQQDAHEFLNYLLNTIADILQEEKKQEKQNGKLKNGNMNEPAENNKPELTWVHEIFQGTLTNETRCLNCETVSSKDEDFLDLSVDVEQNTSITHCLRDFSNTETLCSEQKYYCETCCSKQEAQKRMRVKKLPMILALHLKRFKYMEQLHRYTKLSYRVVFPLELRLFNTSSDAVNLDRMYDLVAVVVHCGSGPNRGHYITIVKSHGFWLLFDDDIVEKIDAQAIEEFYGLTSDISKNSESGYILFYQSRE
Sequence of UniProt O00487 (O00487 whole entry): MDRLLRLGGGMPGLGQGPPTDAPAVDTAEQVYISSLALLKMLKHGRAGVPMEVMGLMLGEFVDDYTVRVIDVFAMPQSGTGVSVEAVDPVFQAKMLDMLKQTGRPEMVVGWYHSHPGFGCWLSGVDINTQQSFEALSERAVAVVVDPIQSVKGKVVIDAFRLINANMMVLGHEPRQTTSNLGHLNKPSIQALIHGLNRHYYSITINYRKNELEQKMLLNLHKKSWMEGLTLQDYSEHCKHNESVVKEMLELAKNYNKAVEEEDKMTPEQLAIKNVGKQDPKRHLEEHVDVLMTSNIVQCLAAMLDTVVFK
Sequence of USP54 (Q70EL1 whole entry): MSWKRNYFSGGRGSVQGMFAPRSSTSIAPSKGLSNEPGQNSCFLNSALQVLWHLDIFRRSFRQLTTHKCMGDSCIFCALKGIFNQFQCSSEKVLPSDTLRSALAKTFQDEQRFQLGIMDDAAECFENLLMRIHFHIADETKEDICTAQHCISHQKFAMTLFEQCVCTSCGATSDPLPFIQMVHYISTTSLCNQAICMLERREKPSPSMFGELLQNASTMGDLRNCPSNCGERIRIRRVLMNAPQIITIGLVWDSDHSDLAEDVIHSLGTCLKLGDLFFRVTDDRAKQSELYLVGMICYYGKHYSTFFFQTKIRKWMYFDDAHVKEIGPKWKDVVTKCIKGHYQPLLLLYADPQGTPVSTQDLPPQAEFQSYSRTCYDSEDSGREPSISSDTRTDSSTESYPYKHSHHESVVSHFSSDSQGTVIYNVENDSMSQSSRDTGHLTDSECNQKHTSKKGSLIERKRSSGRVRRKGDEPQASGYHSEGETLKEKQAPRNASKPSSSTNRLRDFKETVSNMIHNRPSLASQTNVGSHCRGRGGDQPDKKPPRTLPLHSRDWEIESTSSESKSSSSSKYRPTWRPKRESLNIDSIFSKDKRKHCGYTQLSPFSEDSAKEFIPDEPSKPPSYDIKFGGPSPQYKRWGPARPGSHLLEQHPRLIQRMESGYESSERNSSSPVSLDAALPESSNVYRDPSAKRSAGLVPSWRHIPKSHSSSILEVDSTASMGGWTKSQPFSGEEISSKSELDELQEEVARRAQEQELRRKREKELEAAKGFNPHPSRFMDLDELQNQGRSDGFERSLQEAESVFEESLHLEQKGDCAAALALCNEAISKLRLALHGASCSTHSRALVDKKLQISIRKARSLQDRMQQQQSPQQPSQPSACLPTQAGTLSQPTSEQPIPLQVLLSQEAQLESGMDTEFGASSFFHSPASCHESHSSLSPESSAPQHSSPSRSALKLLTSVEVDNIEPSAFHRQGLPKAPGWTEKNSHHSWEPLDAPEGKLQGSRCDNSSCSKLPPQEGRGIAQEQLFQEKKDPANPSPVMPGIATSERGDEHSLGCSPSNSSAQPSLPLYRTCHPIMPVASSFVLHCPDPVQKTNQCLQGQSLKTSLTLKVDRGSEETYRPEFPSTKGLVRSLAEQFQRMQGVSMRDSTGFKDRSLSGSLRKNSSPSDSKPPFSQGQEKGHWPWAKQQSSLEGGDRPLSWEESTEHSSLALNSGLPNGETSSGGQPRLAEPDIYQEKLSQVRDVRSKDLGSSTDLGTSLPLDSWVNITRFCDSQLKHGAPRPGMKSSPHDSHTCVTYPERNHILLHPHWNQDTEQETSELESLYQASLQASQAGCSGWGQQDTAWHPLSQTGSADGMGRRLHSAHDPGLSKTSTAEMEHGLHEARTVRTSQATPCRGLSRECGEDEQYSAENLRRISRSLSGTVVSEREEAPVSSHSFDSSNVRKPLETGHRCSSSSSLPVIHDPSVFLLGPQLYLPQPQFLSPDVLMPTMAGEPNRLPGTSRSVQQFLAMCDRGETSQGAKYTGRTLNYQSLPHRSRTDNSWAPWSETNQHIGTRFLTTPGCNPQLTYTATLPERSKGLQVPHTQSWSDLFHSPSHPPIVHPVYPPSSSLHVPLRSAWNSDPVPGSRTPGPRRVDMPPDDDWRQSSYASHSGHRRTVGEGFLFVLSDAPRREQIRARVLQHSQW

Cl.Cn1ncc2c1CCCC2NC(=O)CCl (stereo not given)
active: USP47 -1.12
inactive: USP42 0.564 | USP46 -0.0969 | USP48 -0.07 | USP5 -0.277 | USP54 0.656 | USP7 -0.377 | USP8 0.0774 | USP9X -0.000676 | UniProt O00487 -0.128
